These results are taken from PubChem BioAssay (EPA / NIEHS).

What all share (details): mRNA level, 48 h; actives raise or lower the signal
Read-out in assay [1]: cysteine-aspartic acid protease (CASP8), CASP8 (gene 841)
Put plainly: LTEA_HepaRG_CASP8: Life Technologies and Expression Analysis (LTEA) Assay for cysteine-aspartic acid protease (CASP8) using HepaRG (AID 2283480). An outline of the steps:
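Differentiated human HepaRG cells, plated 48 h then switched to serum-free induction medium, were exposed in duplicate for 48 h to 8 half-log concentrations up to 100 uM in 0.5% DMSO. CASP8 mRNA was quantified by qRT-PCR, normalized to ACTB/GAPDH/POLR2A.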

Read-out in assay [2]: Cytochrome P450 (CYP2B6), CYP2B6 (gene 1555)
As to the kind of experiment: LTEA_HepaRG_CYP2B6: Life Technologies and Expression Analysis (LTEA) Assay for Cytochrome P450 (CYP2B6) using HepaRG (AID 2283481). An outline of the steps:
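CYP2B6 transcript level quantified by qRT-PCR against three housekeeping genes, fitted bidirectionally relative to DMSO. HepaRG cultures received chemicals for 48 h, 8-point half-log series from 100 uM in 0.5% DMSO, duplicate wells, serum-free induction medium.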

Read-out in assay [3]: Cytochrome P450 2C19 (Homo sapiens) (UniProt P33261)
Put plainly: LTEA_HepaRG_CYP2C19: Life Technologies and Expression Analysis (LTEA) Assay for CYP2C19 using HepaRG (AID 2283482). The method, boiled down:
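CYP2C19 transcript levels by qRT-PCR, normalized to three housekeeping genes, in HepaRG cells after 48 h chemical exposure. Eight-point half-log series topping at 100 uM, 0.5% DMSO vehicle. Increases and decreases both fitted against DMSO.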

Read-out in a further assay: CYP2C8 (gene 1558)
Put plainly: LTEA_HepaRG_CYP2C8: Life Technologies and Expression Analysis (LTEA) Assay for CYP2C8 using HepaRG (AID 2283483). An outline of the steps: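 Differentiated human HepaRG cells were exposed for 48 h in serum-free induction medium to eight half-log concentrations up to 100 uM in 0.5% DMSO, in duplicate. CYP2C8 mRNA was measured by TaqMan qRT-PCR, normalized to ACTB, GAPDH and POLR2A, and fitted bidirectionally against DMSO.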

Read-out in a further assay: CYP2C9 (gene 1559)
Put plainly: LTEA_HepaRG_CYP2C9: Life Technologies and Expression Analysis (LTEA) Assay for CYP2C9 using HepaRG (AID 2283484). An outline of the steps:
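Differentiated human HepaRG cells were exposed 48 h in serum-free induction medium to eight half-log concentrations up to 100 uM in 0.5% DMSO. CYP2C9 mRNA was measured by qRT-PCR, normalized to ACTB, GAPDH and POLR2A, and fitted bidirectionally against DMSO.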

Read-out in a further assay: CYP4A11 (gene 1579)
Put plainly: LTEA_HepaRG_CYP4A11: Life Technologies and Expression Analysis (LTEA) Assay for CYP4A11 using HepaRG (AID 2283486). An outline of the steps:
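Readout is CYP4A11 transcript level by qRT-PCR, normalized to three housekeeping genes and fitted bidirectionally against 0.5% DMSO. Human HepaRG cells were treated 48 h, in duplicate, with an 8-point half-log series topping at 100 uM.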

Read-out in assay [4]: Cytochrome P450 3A4 (Homo sapiens) (UniProt P08684)
Put plainly: LTEA_HepaRG_CYP3A4: Life Technologies and Expression Analysis (LTEA) Assay for CYP3A4 using HepaRG (AID 2283487). The method, boiled down: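 CYP3A4 transcript measured by TaqMan qRT-PCR and normalized to three housekeeping genes after 48 h chemical exposure of human HepaRG cells. Top concentration 100 uM, half-log steps, 0.5% DMSO vehicle; gain or loss fitted against DMSO baseline.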

Read-out in assay [5]: Pro-epidermal growth factor (Homo sapiens) (UniProt P01133)
As to the kind of experiment: LTEA_HepaRG_EGF: Life Technologies and Expression Analysis (LTEA) Assay for Epidermal growth factor (EGF) using HepaRG (AID 2283489). The method, boiled down:
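EGF transcript measured by Fluidigm TaqMan qRT-PCR with three housekeeping genes for normalization, 48 h after dosing HepaRG cultures in duplicate (top 100 uM, half-log steps, 0.5% DMSO vehicle). Gain or loss relative to DMSO fitted.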

The source made the active and inactive calls. Rule for the calls: active = hit-call score of the fitted dose curve at least 0.9, where 1 is the maximum; inactive = score below 0.9.

Cytochrome P450 2C19 (Homo sapiens), sequence (P33261 whole entry, looked up): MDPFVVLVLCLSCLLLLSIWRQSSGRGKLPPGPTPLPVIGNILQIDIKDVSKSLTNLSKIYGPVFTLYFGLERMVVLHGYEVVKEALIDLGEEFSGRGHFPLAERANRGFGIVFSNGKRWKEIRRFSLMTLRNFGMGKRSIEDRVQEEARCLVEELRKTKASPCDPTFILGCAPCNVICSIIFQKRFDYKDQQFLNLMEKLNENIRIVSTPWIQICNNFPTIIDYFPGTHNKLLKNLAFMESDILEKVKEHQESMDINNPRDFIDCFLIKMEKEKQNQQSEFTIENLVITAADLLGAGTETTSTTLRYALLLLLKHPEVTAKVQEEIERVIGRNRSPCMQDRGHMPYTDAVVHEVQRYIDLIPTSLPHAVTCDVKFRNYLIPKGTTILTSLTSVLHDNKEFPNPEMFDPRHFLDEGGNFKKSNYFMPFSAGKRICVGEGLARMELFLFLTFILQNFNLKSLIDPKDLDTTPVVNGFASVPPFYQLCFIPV
Cytochrome P450 3A4 (Homo sapiens), sequence (P08684 whole entry, looked up): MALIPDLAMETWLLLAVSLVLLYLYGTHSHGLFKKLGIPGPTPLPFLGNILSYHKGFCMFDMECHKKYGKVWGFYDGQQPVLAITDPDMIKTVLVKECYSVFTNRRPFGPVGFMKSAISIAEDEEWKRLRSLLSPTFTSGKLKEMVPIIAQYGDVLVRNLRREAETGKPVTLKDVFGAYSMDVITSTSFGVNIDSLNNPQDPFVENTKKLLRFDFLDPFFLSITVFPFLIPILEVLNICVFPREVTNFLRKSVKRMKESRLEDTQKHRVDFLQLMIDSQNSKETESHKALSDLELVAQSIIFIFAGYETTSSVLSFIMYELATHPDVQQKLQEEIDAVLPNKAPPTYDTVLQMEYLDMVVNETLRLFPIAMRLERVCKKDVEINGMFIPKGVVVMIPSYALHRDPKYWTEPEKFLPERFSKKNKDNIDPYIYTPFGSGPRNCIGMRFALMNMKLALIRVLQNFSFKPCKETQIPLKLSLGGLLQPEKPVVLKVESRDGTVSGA

One may read the AC50 as the midpoint of the concentration-response curve, whichever way the signal moves. For the compound `c1cc2c3c(cccc3c1)CC2`, the call (in assay [1]; in assay [3]; with CYP2C8 (gene 1558); with CYP2C9 (gene 1559); in the assay with CYP4A11 (gene 1579); in assay [4]) was inactive. Further, the compound was classed as inactive in assay [5]. In addition, in assay [2], the AC50 is 50 µM (active).

In the case of `c1ccc(OP(Oc2ccccc2)Oc2ccccc2)cc1`, the compound was called inactive (in assay [1]; in assay [2]; in assay [3]; with CYP2C8 (gene 1558); in the assay with CYP2C9 (gene 1559); with CYP4A11 (gene 1579)). Also, the compound was classed as inactive in assay [4] and in assay [5].

On to `CSC(C)(C)C=NO`, for which the compound was classed as inactive (in assay [1]; in assay [2]; in assay [3]; with CYP2C8 (gene 1558); in the assay with CYP2C9 (gene 1559); in the assay with CYP4A11 (gene 1579)). The outcome in assay [4] and in assay [5] was inactive.

Take `O=C(O)C1C(C(=O)O)C2(Cl)C(Cl)=C(Cl)C1(Cl)C2(Cl)Cl` (stereo not drawn): the call (in assay [1]; in assay [2]; in assay [3]; in the assay with CYP2C8 (gene 1558); in the assay with CYP2C9 (gene 1559); with CYP4A11 (gene 1579)) was inactive. Besides, the result in assay [4] and in assay [5] was inactive.

As to `CC(Cl)(Cl)C(=O)O`, the compound was classed as inactive (in assay [1]; in assay [2]; in assay [3]; with CYP2C8 (gene 1558); in the assay with CYP2C9 (gene 1559); with CYP4A11 (gene 1579)). Besides, the outcome in assay [4] and in assay [5] was inactive.

Consider `CC(C)(C)c1ccc(O)cc1`, for which the outcome in assay [1] and in assay [5] was inactive.

As to `CCC1(c2ccccc2)C(=O)N=C(O)NC1=O` (stereo not drawn), the call (in assay [1]; with CYP2C9 (gene 1559); in assay [5]) was inactive. The AC50 in assay [2] was 34.7 µM (active); in assay [3] it was 63.6 µM (active); in the assay with CYP2C8 (gene 1558), 50 µM (active); in assay [4] it was 50 µM (active).

For `CCOP(=S)(OCC)SCSCC`, the outcome (in assay [1]; in the assay with CYP2C8 (gene 1558); with CYP2C9 (gene 1559); in the assay with CYP4A11 (gene 1579); in assay [5]) was inactive. Besides, the AC50 in assay [2] was 4.47 µM (active); in assay [3], 11.2 µM (active); in assay [4], 13.9 µM (active).

Turning to `CCCCN(CCCC)SN(C)C(=O)Oc1cccc2c1OC(C)(C)C2`, the call (in assay [1]; in the assay with CYP2C8 (gene 1558); with CYP2C9 (gene 1559); in the assay with CYP4A11 (gene 1579); in assay [5]) was inactive. In addition, the concentration at half-maximal activity (AC50) in assay [2] is 6.66 µM (active); in assay [3], 16.7 µM (active); in assay [4], 8.27 µM (active).

Consider `CCCN(CCC)c1c([N+](=O)[O-])cc(C(C)C)cc1[N+](=O)[O-]`, for which the compound was called inactive in assay [1]. Besides, the half-maximal activity concentration (AC50) in assay [2] is 9.38 µM (active); in assay [3], 9.77 µM (active); in the assay with CYP2C8 (gene 1558), 13.2 µM (active); in the assay with CYP2C9 (gene 1559) it was 12.7 µM (active); with CYP4A11 (gene 1579), 81.2 µM (active); in assay [5], 29 µM (active).

`Nc1cc2c3c(c1)C(c1ccccc1)=N[C@@H](NC(=O)c1cccnc1)C(=O)N3CC2`: the compound was called inactive (in assay [1]; with CYP2C8 (gene 1558); with CYP2C9 (gene 1559); in assay [5]). Besides, the AC50 in assay [2] was 3.51 µM (active); in assay [3], 9.8 µM (active); in the assay with CYP4A11 (gene 1579), 50 µM (active); in assay [4] it was 7.78 µM (active).

With `O=P(Oc1ccccc1)(Oc1ccccc1)Oc1ccccc1`, the compound was called inactive (in assay [1]; with CYP2C9 (gene 1559); in assay [5]). In addition, the AC50 in assay [2] is 1.23 µM (active); in assay [3] it was 2.95 µM (active); with CYP2C8 (gene 1558), 12.4 µM (active); in assay [4], 3.44 µM (active).

With `CCOP(=S)(Oc1ccc([N+](=O)[O-])cc1)c1ccccc1` (stereo not drawn), the compound was classed as inactive (in assay [1]; in the assay with CYP2C9 (gene 1559)). Moreover, the AC50 in assay [2] was 1.05 µM (active); in assay [3] it was 6.06 µM (active); with CYP2C8 (gene 1558), 2.42 µM (active); with CYP4A11 (gene 1579) it was 10.8 µM (active); in assay [4] it was 4.84 µM (active); in assay [5] it was 21.4 µM (active).

Take `OCC1CO1` (stereo not drawn): the result (in assay [1]; in assay [2]; in assay [3]; in the assay with CYP2C8 (gene 1558); with CYP2C9 (gene 1559); in the assay with CYP4A11 (gene 1579)) was inactive. Also, the outcome in assay [4] and in assay [5] was inactive.

`Cc1ccc(N)cc1N`: the compound was classed as inactive (in assay [1]; in assay [3]; with CYP2C8 (gene 1558); with CYP2C9 (gene 1559); with CYP4A11 (gene 1579); in assay [4]). The compound was classed as inactive in assay [5]. Also, the AC50 in assay [2] was 5 µM (active).

`Cc1ccc([N+](=O)[O-])cc1C`: the result (in assay [1]; in assay [2]; in assay [3]; with CYP2C8 (gene 1558); in the assay with CYP2C9 (gene 1559); with CYP4A11 (gene 1579)) was inactive. The compound was classed as inactive in assay [4] and in assay [5].

For `c1ccc2c(c1)Nc1ccccc1S2`, the compound was called inactive (in assay [1]; with CYP2C8 (gene 1558); with CYP2C9 (gene 1559); with CYP4A11 (gene 1579); in assay [4]; in assay [5]). Also, the AC50 in assay [2] is 36.6 µM (active); in assay [3] it was 50 µM (active).

On to `Nc1ccc2ccccc2c1`, for which the call (in assay [1]; with CYP2C8 (gene 1558); with CYP2C9 (gene 1559); with CYP4A11 (gene 1579); in assay [4]; in assay [5]) was inactive. In addition, the values for the AC50 in assay [2] and in assay [3] were 13 µM (active) and 26.7 µM (active), respectively.

Regarding `Cc1ccc(O)cc1C`, the compound was classed as inactive in assay [1] and in assay [5].

As to `O=[N+]([O-])c1ccc(Cl)c(Cl)c1`, the compound was called inactive (in assay [1]; in assay [2]; in assay [3]; with CYP2C8 (gene 1558); with CYP2C9 (gene 1559); in the assay with CYP4A11 (gene 1579)). Moreover, the compound was classed as inactive in assay [4] and in assay [5].

For `CN(C)C(=O)Cl`, the call (in assay [1]; in assay [2]; in assay [3]; with CYP2C8 (gene 1558); with CYP2C9 (gene 1559); in the assay with CYP4A11 (gene 1579)) was inactive. Also, the call in assay [4] and in assay [5] was inactive.

For `CCCCc1ccccc1`, the outcome (in assay [1]; in assay [2]; in assay [3]; with CYP2C8 (gene 1558); with CYP2C9 (gene 1559); with CYP4A11 (gene 1579)) was inactive. Besides, the outcome in assay [4] and in assay [5] was inactive.

Take `COCCOCCO`: the compound was classed as inactive (in assay [1]; with CYP2C8 (gene 1558); with CYP2C9 (gene 1559); in the assay with CYP4A11 (gene 1579); in assay [5]). The AC50 in assay [2] was 1.15 µM (active); in assay [3] it was 2.31 µM (active).
